# Measurements: PubChem BioAssay (Tox21)
# A number with no mark means an inactive call. Inconclusive results are not listed. A call without a number means that no potency is given here. The source made the active and inactive calls. Unless noted, calls follow the shape of the dose curve; as a rule, active = well fitted curve in the direction sought with a large enough effect in the repeat runs; inconclusive = weak or mixed curves; inactive = no such curve, though single readings can be large; an effect the other way counts as inactive or inconclusive.
# Experiments:
# [1] = qHTS assay to identify small molecule agonists of the hypoxia (HIF-1) signaling pathway - cell viability counter screen (AID 1224844; calls by dose curve; also: nearly all actives have a fitted effect of over 50% in size); conditions: HRE-bla ME-180 viability, CellTiter-Glo luminescence, 17 h; series mostly up to 76.8 µM
# Outline: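 Cytotoxicity measured by CellTiter-Glo ATP luminescence in the wells also read for beta-lactamase signal. Cells were HRE-bla ME-180 (2,000/well, 0.5% dialyzed FBS), exposed to compounds for 17 h at 37C.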
# [2] = qHTS assay to identify small molecule agonists of H2AX (AID 1224845; active = well fitted activation curve with a large enough effect in the signal ratio in the repeat runs, not every such curve was filed as active; the % refers to the signal ratio); conditions: CHO-K1 phospho-H2AX Ser139 HTRF, 3 h; series mostly up to 70.9 µM
# Outline: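 Phospho-H2AX Ser139 measured by HTRF (ex 320 nm; em 665 and 620 nm) after 24 hr antibody incubation. Compounds, 15 concentrations, 0.76% DMSO, were applied to CHO-K1 cells for 3hr at 37C before lysis.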
# [3] = qHTS assay to identify small molecule agonists of H2AX - cell viability counter screen (AID 1224847; calls by dose curve;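 also: wild-type CHO-K1 cells; top concentration of the series differs between compounds; nearly all actives have a fitted effect of over 30% in size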); conditions: CHO-K1 viability, CellTiter-Glo luminescence, 3 h; series mostly up to 70.9 µM
# Outline: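 Cells plated first: CHO-K1, 1000 per well in 10% FBS medium, incubated overnight at 37C. Then 15-point compound titration added (final DMSO 0.76%) for 3 hr. Finally CellTiter-Glo added and luminescence read.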
# [4] = qHTS assay to identify small molecule antagonists of the estrogen related receptor (ERR) signaling pathway from Tox21 library (AID 1224848); conditions: ERR reporter cell line, luciferase antagonist mode, 18 h; series mostly up to 92.4 µM; also: nearly all actives have a fitted effect of over 50% in size
# Outline: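 Luciferase luminescence (ONE-Glo, 30 min room temperature) was the read-out. Cells of the NTP-supplied ERR line, 2,000 per well, were given 6 h at 37 C before compound addition in DMSO and 18 h exposure at 37 C.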
# [5] = qHTS RealTime-Glo MT Cell Viability Assay in HepG2 cells - 24 hour (AID 1224867); conditions: RealTime-Glo luminescence; series mostly up to 76.8 µM; also: nearly all actives have a fitted effect of over 50% in size
# Outline: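 Cell number in HepG2 cultures estimated from NanoLuc luminescence generated by metabolic reduction of a prosubstrate by living cells. The homogeneous, nonlytic format allowed repeated reads at 0, 8, 16, 24, 32 and 40 h of compound exposure.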
# [6] = qHTS RealTime-Glo MT Cell Viability Assay in HEK293 cells - 32 hour (AID 1224868); conditions: RealTime-Glo luminescence; series mostly up to 76.8 µM; also: nearly all actives have a fitted effect of over 50% in size; also: potency is read from the fitted curve at half-maximal effect; as to activity change, negative = cytotoxic: top concentration of the series differs between compounds
# Outline: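 Homogeneous bioluminescent viability format in HEK293 cells (600 cells/well). Following 5 h at 37 C/5% CO2, 23 nL compound was pintooled; the signal was measured repeatedly during 40 h incubation.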
# [7] = A CellTox Green Cytotoxicity Assay to monitor cytotoxicity in HEK293 cells - 0 hour (AID 1224869); conditions: CellTox Green fluorescence; series mostly up to 76.8 µM; also: nearly all actives have a fitted effect of over 50% in size; also: potency is read from the fitted curve at half-maximal effect
# Outline: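 Fluorescence from a DNA-binding dye excluded by viable cells was measured repeatedly in the same HEK293 wells (600 cells/well) during continuous compound exposure at 37 C. Each assay gives one read point: 0, 8, 16, 24, 32 or 40 h.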
# [8] = qHTS RealTime-Glo MT Cell Viability Assay in HepG2 cells - 40 hour (AID 1224870); conditions: RealTime-Glo luminescence; series mostly up to 76.8 µM; also: nearly all actives have a fitted effect of over 50% in size
# Outline: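 Real-time viability: cells seeded at 600 per well together with NanoLuc and cell-permeant prosubstrate, compounds added after 5 h incubation. Luminescence tracked at 0, 8, 16, 24, 32 and 40 h of exposure.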
# [9] = qHTS assay to identify small molecule agonists of the estrogen related receptor (ERR) signaling pathway from Tox21 library (AID 1224849; calls by dose curve; also: nearly all actives have a fitted effect of over 15% in size); conditions: ERR reporter cell line, ONE-Glo luciferase, 18 h; at 92.4 µM (top of the series) unless noted
# Outline: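 Luminescent agonist read-out (One-Glo, 30-minute room-temperature incubation) following 18-hour compound treatment at 37 C of the ERR cell line, which had been plated 6 hours before dosing.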
smiles,measurement,setting,value
O=C(O)CN(CCOCCOCCN(CC(=O)O)CC(=O)O)CC(=O)O,"activity change, negative = cytotoxicity",[1],-1.26% [at 0.29 µM]
same,activation (H2AX phosphorylation),[2],-0.327% [at 0.582 µM]
same,"activity change, negative = cytotoxicity",[3],3.97% [at 0.582 µM]
same,"activity, negative = inhibition",[4],2.61% [at 0.349 µM]
same,"activity change, negative = cytotoxicity",[5],-0.276% [at 0.29 µM]
same,"activity change, negative = cytotoxic",[6],6.99% [at 0.29 µM]
same,cytotoxicity,[7],0.267% [at 0.29 µM]
same,"activity change, negative = cytotoxic",[8],0.968% [at 0.29 µM]
COC(=O)c1ccc(C)cc1C1=NC(C)(C(C)C)C(=O)N1 (centres undefined),Potency,[1],inactive
same,outcome,[2],inactive
same,Potency,[3],inactive
same,Potency,[4],inactive
same,Potency,[5],inactive
same,Potency,[6],inactive
same,Potency,[7],inactive
same,Potency,[8],inactive
Nc1c2c(nc3ccccc13)CCCC2O (centres undefined),Potency,[1],inactive
same,outcome,[2],inactive
same,Potency,[3],inactive
same,Potency,[4],inactive
same,"activity change, positive = activation",[9],0.138% [at 42.5 µM]
same,Potency,[6],inactive
same,Potency,[7],inactive
same,Potency,[8],inactive
N#Cc1ccc(C2CCCc3cncn32)cc1 (centres undefined),Potency,[1],inactive
same,outcome,[2],inactive
same,Potency,[3],inactive
same,"activity change, positive = activation",[9],-20.4% [at 42.5 µM]
same,Potency,[5],inactive
same,Potency,[6],inactive
same,Potency,[7],inactive
same,Potency,[8],inactive
O=C(CCCN1CCN(c2ccccn2)CC1)c1ccc(F)cc1,Potency,[1],inactive
same,outcome,[2],inactive
same,Potency,[3],inactive
same,Potency,[4],inactive
same,"activity change, positive = activation",[9],-14.3% [at 42.5 µM]
same,Potency,[5],inactive
same,Potency,[7],inactive
same,Potency,[8],inactive
CCN(Cc1ccncc1)C(=O)C(CO)c1ccccc1 (centres undefined),Potency,[1],inactive
same,outcome,[2],inactive
same,Potency,[3],inactive
same,Potency,[5],inactive
same,Potency,[6],inactive
same,Potency,[7],inactive
same,Potency,[8],inactive
Brc1c(NC2=NCCN2)ccc2nccnc12,Potency,[1],inactive
same,outcome,[2],inactive
same,Potency,[3],inactive
same,Potency,[4],inactive
same,Potency,[6],inactive
same,Potency,[8],inactive
CC(C[N+](C)(C)C)OC(N)=O (centres undefined),Potency,[1],inactive
same,outcome,[2],inactive
same,Potency,[3],inactive
same,Potency,[4],inactive
same,Potency,[5],inactive
same,Potency,[6],inactive
same,Potency,[7],inactive
same,Potency,[8],inactive
CC(C)NCC(O)c1ccc(NS(C)(=O)=O)cc1 (centres undefined),Potency,[1],inactive
same,outcome,[2],inactive
same,Potency,[3],inactive
same,Potency,[5],inactive
same,Potency,[6],inactive
same,Potency,[7],inactive
same,Potency,[8],inactive
Cc1cccc(C)c1NC(=O)C(C)N (centres undefined),Potency,[1],inactive
same,outcome,[2],inactive
same,Potency,[3],inactive
same,Potency,[4],inactive
same,"activity change, positive = activation",[9],3.88% [at 42.5 µM]
same,Potency,[6],inactive
same,Potency,[7],21.3 µM (active)
same,Potency,[8],inactive
c1ccc(CC2=NCCN2)cc1,Potency,[1],inactive
same,outcome,[2],inactive
same,Potency,[3],inactive
same,Potency,[4],inactive
same,Potency,[5],inactive
same,Potency,[6],inactive
same,Potency,[8],inactive
CC(=O)OCC(=O)[C@@]1(O)CC[C@H]2[C@@H]3CCC4=CC(=O)CC[C@]4(C)[C@H]3C(=O)C[C@@]21C,Potency,[1],inactive
same,outcome,[2],inactive
same,Potency,[3],inactive
same,Potency,[5],inactive
same,Potency,[6],inactive
same,Potency,[7],inactive
same,Potency,[8],inactive
C[N+](C)(C)CCCCCC[N+](C)(C)C,Potency,[1],inactive
same,outcome,[2],inactive
same,Potency,[3],inactive
same,Potency,[5],inactive
same,Potency,[6],inactive
same,Potency,[7],inactive
same,Potency,[8],inactive
NC(=O)c1ccc([N+](=O)[O-])cc1,Potency,[1],inactive
same,outcome,[2],inactive
same,Potency,[3],inactive
same,Potency,[4],inactive
same,"activity change, positive = activation",[9],-5.69%
same,Potency,[6],inactive
same,Potency,[8],inactive
O=C1CCCC(=O)C1,Potency,[1],inactive
same,outcome,[2],inactive
same,Potency,[3],inactive
same,Potency,[4],inactive
same,"activity change, positive = activation",[9],-12.9%
same,Potency,[6],inactive
same,Potency,[7],inactive
same,Potency,[8],inactive
CCC(C)S (centres undefined),"activity change, negative = cytotoxicity",[1],6.65% [at 2.72 µM]
same,activation (H2AX phosphorylation),[2],-0.0858% [at 5.45 µM]
same,"activity change, negative = cytotoxicity",[3],4.19% [at 5.43 µM]
same,"activity, negative = inhibition",[4],2.44% [at 3.27 µM]
same,"activity change, negative = cytotoxic",[6],3.1% [at 2.72 µM]
same,cytotoxicity,[7],-0.294% [at 2.72 µM]
same,"activity change, negative = cytotoxic",[8],2.53% [at 2.72 µM]
O=c1[nH]c(=O)n([C@H]2C[C@H](O)[C@@H](CO)O2)cc1I,Potency,[1],inactive
same,outcome,[2],inactive
same,Potency,[3],inactive
same,Potency,[4],inactive
same,"activity change, positive = activation",[9],11% [at 42.5 µM]
same,Potency,[6],inactive
same,Potency,[7],inactive
same,Potency,[8],inactive
O=C(CCCN1CCC(O)(c2cccc(C(F)(F)F)c2)CC1)c1ccc(F)cc1,Potency,[1],inactive
same,outcome,[2],inactive
same,Potency,[3],inactive
same,Potency,[4],inactive
same,Potency,[5],inactive
same,Potency,[6],19 µM (active)
same,Potency,[7],inactive
same,Potency,[8],inactive
CN1CC(=O)NC1=N,Potency,[1],inactive
same,outcome,[2],inactive
same,Potency,[3],inactive
same,Potency,[4],inactive
same,"activity change, positive = activation",[9],4.02% [at 42.5 µM]
same,Potency,[5],inactive
same,Potency,[6],inactive
same,Potency,[8],inactive
CCn1nc(C(=O)O)c(=O)c2cc3c(cc21)OCO3,Potency,[1],inactive
same,outcome,[2],inactive
same,Potency,[3],inactive
same,Potency,[4],inactive
same,"activity change, positive = activation",[9],7.18% [at 42.5 µM]
same,Potency,[6],inactive
same,Potency,[7],inactive
same,Potency,[8],inactive
CC(NC(CCc1ccccc1)C(=O)O)C(=O)N1C(=O)N(C)CC1C(=O)O (centres undefined),Potency,[1],inactive
same,outcome,[2],inactive
same,Potency,[3],inactive
same,Potency,[4],inactive
same,"activity change, positive = activation",[9],2.19% [at 42.5 µM]
same,Potency,[5],inactive
same,Potency,[6],inactive
same,Potency,[8],inactive
CCN(CC)CCNC(=O)c1cc(S(C)(=O)=O)ccc1OC,Potency,[1],inactive
same,outcome,[2],inactive
same,Potency,[3],inactive
same,Potency,[5],inactive
same,Potency,[6],inactive
same,Potency,[7],inactive
same,Potency,[8],inactive
CC(=O)Nc1ccc(S(N)(=O)=O)cc1,Potency,[1],inactive
same,outcome,[2],inactive
same,Potency,[3],inactive
same,Potency,[4],inactive
same,Potency,[5],inactive
same,Potency,[6],inactive
same,Potency,[7],inactive
same,Potency,[8],inactive
